Screens from PubChem BioAssay.
Shown are actives, neighbours in structure and some others; about 8.9% of the full set was active somewhere.
IMPase inh = qHTS Assay for Identifying the Cell-Membrane Permeable IMPase Inhibitors; Inositol monophosphatase 1 (Rattus norvegicus), P97697; CHO-M1 cells, IP1 accumulation, HTRF TR-FRET ratio; inhibition (IP1 accumulation), % at 46.1 µM; 120,000 tested, under 10 active; AID 901, 2007; active means well fitted curve in the direction sought with a large enough effect in the signal ratio, not every such curve was filed as active; inconclusive means small, poorly fitted or top-dose-only effect, or a change in a side signal; inactive means no such curve, though single readings can be large or run the other way; the % refers to the signal ratio;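 further: cells stimulated with carbachol in lithium chloride buffer; plate controls were DMSO basal wells for no effect and reference inhibitor wells for full effect; higher means more IMPase inhibition seen as more IP1 and lower FRET ratio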
Target sequence (P97697 whole entry, looked up): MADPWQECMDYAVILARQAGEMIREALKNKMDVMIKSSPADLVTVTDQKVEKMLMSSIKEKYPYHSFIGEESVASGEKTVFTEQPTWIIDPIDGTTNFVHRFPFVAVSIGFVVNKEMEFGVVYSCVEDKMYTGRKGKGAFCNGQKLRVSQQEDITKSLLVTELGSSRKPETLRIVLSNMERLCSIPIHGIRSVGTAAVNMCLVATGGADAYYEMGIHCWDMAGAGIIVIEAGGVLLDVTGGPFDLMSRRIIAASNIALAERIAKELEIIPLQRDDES
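CHO-M1 cells (CHO stably expressing M1 receptor), compound up to 46 uM final, stimulated with carbachol (50 uM as added) in buffer with 50mM LiCl, pH 7.4, 30 min at 37C. Cytosolic IP1 read by TR-FRET; AC50 from Hill fits.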
12-hLO inh = qHTS Assay for Inhibitors of 12-hLO (12-human lipoxygenase) | Potency, µM (doses to about 57.1 µM), inactives show at the highest dose activity change, negative = inhibition, actives largely listed as inhibitors | Polyunsaturated fatty acid lipoxygenase ALOX12 (Homo sapiens), P18054 | purified 12-hLO, xylenol orange hydroperoxide absorbance | AID 1452, 2008 | 150,000 compounds, 0.12% hits; further: potency means the concentration at half of the fitted maximal effect; nearly all actives have a fitted effect of over 55% in size
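Purified human 12hLO (150 nM), preincubated 15 min with compound, then 40 uM arachidonic acid for 30 min, room temperature, Hepes pH 7.0 with 0.01% Triton X-100. Hydroperoxide detected by ferrous iron/xylenol orange; 573/405 nm absorbance ratio gives reaction progress.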
ALDH1A1 block = qHTS Assay for Inhibitors of Aldehyde Dehydrogenase 1 (ALDH1A1). Aldehyde dehydrogenase 1A1 (Homo sapiens), P00352. Purified ALDH1A1, NADH fluorescence, propionaldehyde substrate. Potency, µM (top dose mostly 75.3 µM), for inactives: at the highest dose activity, negative = inhibition, actives largely listed as inhibitors. 220,000 compounds, 7.3% hits; active means well fitted inhibition curve with a large enough effect, not every such curve was filed as active; inconclusive means small, poorly fitted or top-dose-only effect, or another doubt; inactive means no such curve, though single readings can be large or run the other way;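 further: potency means the concentration at half of the fitted maximal effect; plate controls were no enzyme wells and a reference inhibitor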
HPGD block = qHTS Assay for Inhibitors of HPGD (15-Hydroxyprostaglandin Dehydrogenase). purified HPGD, NADH fluorescence kinetic, PGE2 substrate. Potency, µM, inactives show top-dose activity change, negative = inhibition, hits mostly inhibitors. 150,000 compounds, 4.3% hits; active means well fitted inhibition curve with a large enough effect, not every such curve was filed as active; inconclusive means small, poorly fitted or top-dose-only effect, or another doubt; inactive means no such curve, though single readings can be large or run the other way; further: potency means the concentration at half of the fitted maximal effect
Target sequence (P15428 whole entry, looked up): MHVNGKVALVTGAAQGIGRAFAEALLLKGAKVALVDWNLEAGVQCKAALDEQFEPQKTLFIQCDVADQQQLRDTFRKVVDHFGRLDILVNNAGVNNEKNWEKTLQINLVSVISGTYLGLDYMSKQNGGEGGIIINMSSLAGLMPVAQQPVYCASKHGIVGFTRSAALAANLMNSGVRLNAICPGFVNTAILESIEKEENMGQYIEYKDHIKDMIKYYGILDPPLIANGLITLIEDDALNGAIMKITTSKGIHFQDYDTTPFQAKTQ
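NADH formation kinetics: reaction with 30 uM PGE2 and 1 mM NAD+ (final), 20 nM enzyme, Tris-HCl pH 8 with Tween 20, after 15 min compound preincubation at room temperature. Fluorescence change, last versus first of five reads.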
NPSR antagonist = qHTS Assay for Antagonists of the Neuropeptide S Receptor: cAMP Signal Transduction; Q6W5P4; CHO-NPSR cells, cAMP TR-FRET, antagonist mode; Potency, µM (doses to about 38.3 µM), without a hit: at the top dose activity change, negative = inhibition, actives largely listed as inhibitors; 220,000 compounds, 1% hits; AID 1461, 2008; further: potency means the concentration at half of the fitted maximal effect; nearly all actives have a fitted effect of over 50% in size
IMPase Li inh = qHTS Assay for Identifying the Cell-Membrane Permeable IMPase Inhibitors: Potentiation with Lithium; 210,000 compounds, 0.35% hits; Potency, µM (series often up to 59.4 µM), for inactives: top-dose activity, negative = IMPase inhibition, actives largely listed as inhibitors; AID 1457, 2008; CHO-M1 cells, IP1 TR-FRET (IP-One), carbachol + lithium;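 further: IP1 builds up when IMPase is blocked and the TR-FRET signal falls; potency means the concentration at half of the fitted maximal effect; plate controls were basal vehicle for no effect and high inhibitor control for full effect; nearly all actives have a fitted effect of over 50% in size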
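Readout is a homogeneous TR-FRET IP1 immunoassay (Ex 320, Em 665 and 620), where raised cytosolic IP1 lowers signal. Cells were CHO-M1 treated 30 min at 37C with test compounds plus a little lithium; AC50 values came from Hill-equation fitting.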
* hit, by the source's call; ? = inconclusive; nt = not tested or not shown; [ ] = another dose, or the depositor's remark. Unless noted, the call rests on the fitted dose curve; in most records, active means well fitted curve in the direction sought with a large enough effect; inconclusive means small, poorly fitted or top-dose-only effect, or another doubt; inactive means no such curve, though single readings can be large; an effect the other way counts as inactive or inconclusive. Unless noted, on the % scale 0 is the no-effect control and ±100 the full control effect.

SMILES	IMPase inh	12-hLO inh	ALDH1A1 block	HPGD block	NPSR antagonist	IMPase Li inh
CC1(C(=O)NC2CCCC2)CCC(=O)N1Cc1cccs1 (stereo not drawn)	9	-1%	1%	-4%	-1%[46.1 µM]	2%[38.3 µM]
O=C(c1ccc(N2CCCCC2)c([N+](=O)[O-])c1)N1CCOCC1	4	4%	1%	-15%	0%[46.1 µM]	-2%[38.3 µM]
Cn1c(C(=O)N2CCCc3ccccc32)cc2sccc21	-6	-22%	7.9µM*	16µM*	?	-12%[38.3 µM]
Cc1ccc2c(c1)cc(CN(C(=O)N1CCOCC1)C1CCCC1)c1nnnn12	nt	nt	2%	nt	14%	-3%
Cc1ccccc1-c1n[nH]c(=S)n1Cc1ccccc1	nt	nt	-1%	nt	-28%	9%
COCCNC(=O)c1cc(Br)ccc1Cl	6	0%	3%	22µM*	-2%[46.1 µM]	23%[38.3 µM]
O=C(CCCCCn1c(=S)[nH]c2cc3c(cc2c1=O)OCO3)N1CCN(C2CCCCC2)CC1	8	-19%	-4%	-8%	?	7%[38.3 µM]
Cc1[nH]c(=S)[nH]c(=O)c1CCOc1ccccc1	3	-6%	?	-15%	-10%[46.1 µM]	1%[38.3 µM]
Cc1cc(C(=O)OCC(=O)c2cccc([N+](=O)[O-])c2)c2cccc(C)c2n1	-1	13%	22µM*	-21%	-15%[46.1 µM]	12%[38.3 µM]
COc1ccccc1N1CCN(C(=O)/C=C/c2cccc([N+](=O)[O-])c2)CC1	nt	nt	14µM*	nt	20%	nt
COc1ccc(NC(=O)CCN2CCN(S(=O)(=O)c3cc(Cl)ccc3Cl)CC2)cc1	-2	-3%	-1%	-11%	-23%[46.1 µM]	1%[38.3 µM]
CCCSC1=N/C(=C\C=C\c2ccco2)C(=O)S1	-2	?	28µM*	-28%	-10%[46.1 µM]	-18%[38.3 µM]
Cc1ccc(CNC(=O)CCCNS(=O)(=O)c2cccc3nonc23)cc1	17	-13%	7.1µM*	-12%	-4%[46.1 µM]	38%[38.3 µM]
Cc1ccc(-n2nnnc2SCC(=O)c2cc(C)n(CC3CCCO3)c2C)cc1 (stereo not drawn)	2	-3%	0%	-2%	-28%[46.1 µM]	9%[38.3 µM]
Cc1nn(-c2ccccc2)c2c1C(c1ccco1)C(C#N)=C(N)O2 (stereo not drawn)	-1	-16%	1µM*	-15%	4%[46.1 µM]	8%[38.3 µM]
Cc1ccccc1C1CC(=O)Oc2ccc(O)cc21 (stereo not drawn)	nt	-3%[0.00818 µM]	20µM*	28µM*	nt	1%
COc1ccccc1CNC(=O)C1CCC(CNc2c(N3CCCCC3)c(=O)c2=O)CC1 (stereo not drawn)	nt	nt	nt	nt	11%	nt
O=C(N/N=C/c1cccc(O)c1)c1ccc(COc2ccc3c(c2)CCC3)o1	6	1%	-10%	-16%	?	35%[38.3 µM]
Cc1nc2sc3c(c2c(=O)[nH]1)CCC3	-12	2%	-10%	-15%	-12%[46.1 µM]	17%[38.3 µM]
COc1ccc(Cl)cc1NC(=O)C1COc2ccccc2O1 (stereo not drawn)	nt	nt	-1%	nt	-55%	15%
CCCCCOP(=O)(OCCCCC)C1(NS(=O)(=O)c2ccccc2)C=CC(=O)c2ccccc21 (stereo not drawn)	5	-27%	6%	nt	10µM*	nt
CCN(CC)c1ccc(/C=C(/C#N)C(=O)NCc2ccccc2)o1	nt	-11%	2.8µM*	16µM*	-17%	51%
CC(=O)C1=C(c2ccccc2)NC(=S)NC1c1cc(Cl)c(OC(C)C)c(Cl)c1 (stereo not drawn)	1	?	0.71µM*	-19%	-53%	17%
O=C(CSc1n[nH]c(-c2ccccc2)n1)Nc1ccc(N2CCOCC2)cc1	nt	nt	22µM*	nt	-16%	1%
COc1ccc(C(=O)NCC(=O)OCC(=O)c2ccc3c(c2)NC(=O)CO3)cc1OC	nt	nt	9%	nt	13%	-3%
SMILES	IMPase inh	12-hLO inh	ALDH1A1 block	HPGD block	NPSR antagonist	IMPase Li inh
CCN(CC)c1ccc(NC2=C(Cl)C(=O)c3ccccc3C2=O)cc1	nt	-8%	10µM*	7.9µM*	13µM*	43%
O=C(NNC(=S)Nc1ccc(Cl)cc1)c1ccccc1OC(F)F	nt	-3%	20µM*	-14%	0%	2%
CC(C)(C)C1CCC(=NNc2nc3ccccc3[nH]2)CC1 (stereo not drawn)	nt	nt	?	nt	9%	9%
O=C(CN1C(=O)c2ccccc2S1(=O)=O)NCc1ccco1	nt	nt	10%	nt	-8%	-3%
NS(=O)(=O)c1ccc(NC(=O)/C=C/c2ccco2)cc1	nt	nt	24µM*	nt	-10%	3%
O=C(CC(=O)NCc1cccnc1)NCc1cccnc1	-3	-4%	12%	-14%	-4%[46.1 µM]	14%[38.3 µM]
O=C(c1cc2c(s1)CCCC2)n1cccn1	-21	-4%	?	16µM*	6%[46.1 µM]	18%[38.3 µM]
CC(=O)Nc1ccc(NC(=O)C/C(C)=N/NC(N)=S)cc1	nt	nt	22µM*	nt	13%	-10%
O=C(O)/C=C/C(=O)NNC(=O)c1cccc(Br)c1	4	-3%	20µM*	-2%	12%	-5%
COc1ccc(NC(=O)c2cc(OC)c(OC)cc2OC)c(S(=O)(=O)N2CCOCC2)c1	-8	-1%	1%	1%	12%[46.1 µM]	-16%[38.3 µM]
CC(C)CN(C#N)c1nc(N2CCOCC2)nc(N2CCOCC2)n1	15	-6%	7.9µM*	-11%	?	6%[38.3 µM]
COc1ccc(C(=O)OCn2nnc3ccccc3c2=O)cc1OC	-4	0%	7%	-3%	-17%[46.1 µM]	-14%[38.3 µM]
NS(=O)(=O)c1ccc(NC(=O)CSc2ccccn2)cc1	5	1%	?	-29%	18%[46.1 µM]	5%[38.3 µM]
O=C(c1cccc(C(F)(F)F)c1)N1CCN(c2cc(=O)[nH]nc2-c2ccccc2)CC1	4	-3%	3µM*	23%	-12%[46.1 µM]	-2%[38.3 µM]
O=C(NCCc1c[nH]c2ccccc12)C1CCN(S(=O)(=O)c2ccccc2F)CC1	nt	nt	?	nt	-12%	3%
C=C(C(=O)OCC)C(=O)c1ccccc1	nt	nt	14µM*	-8%	nt	8%
CS(=O)(=O)N1CCC(C(=O)N2CCN(c3cccc(Cl)c3)CC2)CC1	nt	nt	?	nt	-2%	-2%
COc1cccc(C2SCC(=O)N2c2ccc(C)cc2)c1OC (stereo not drawn)	nt	2%	14µM*	-6%	1%	16%
CCCN1C(=O)/C(=C\C=C2/C=CN(CC)c3ccccc32)SC1=S	10	-1%	5µM*	-15%	2µM*	98%
Cc1ccc(/C=C2\SC(N3CCCC3)=NC2=O)cc1	nt	nt	12%	nt	-20%	2%
CC(=O)OC[C@H]1O[C@@H](O/N=C(\C)CCC(=O)OC[C@@H]2O[C@H](C#Cc3ccccc3)C=C[C@@H]2Oc2ccc(C)cc2)[C@H](OC(C)=O)[C@@H](OC(C)=O)[C@H]1OC(C)=O	nt	nt	4%[13.5 µM]	nt	nt	nt
